Assay results published in the supplement of paper PMC12669032.
Where “and” joins values, the source holds several entries; their conditions need not be identical. Equal entries are not always repeated. Values without a mark were called inactive.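 Rule for the calls: active = AUC reduced over 20% with Padj below 0.05 in at least 2 of 3 replicates; inactive = otherwise.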

Legend:
Assay in all cases: growth AUC relative to DMSO control (median of replicates) (fraction); higher = more growth (less inhibition), active = hit call of the paper
Details in all cases: 20 µM; 24 h
[1] = system: Akkermansia muciniphila
In short: (§1)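 Gut bacterial monocultures were grown anaerobically at 37 °C in mGAM, starting at OD600 0.05, with 20 µM compound (1% DMSO) in round-bottom 96-well plates under pierced gas-permeable seals. OD600 was read hourly for 24 h. Area under the growth curve (minimum OD set to 0) was normalised to the plate median of DMSO controls, or to row and column medians on the industrial chemical plate. The value is the median of three biological replicates grown on separate days.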

[2] = system: Bacteroides caccae
In short: as §1

[3] = system: Bacteroides clarus
In short: as §1

[4] = system: Bacteroides dorei
In short: as §1

[5] = system: Bacteroides stercoris
In short: as §1

[6] = system: Bacteroides thetaiotaomicron
In short: as §1

[7] = system: Bacteroides uniformis
In short: as §1

[8] = system: Bifidobacterium longum subsp. longum
In short: as §1

[9] = system: Clostridium difficile
In short: as §1

[10] = system: Collinsella aerofaciens
In short: as §1

SMILES	growth AUC [1]	growth AUC [2]	growth AUC [3]	growth AUC [4]	growth AUC [5]	growth AUC [6]	growth AUC [7]	growth AUC [8]	growth AUC [9]	growth AUC [10]
CCCSP(=O)(OCC)SCCC	1.14	0.994	1.02	0.962	1.02	0.998	0.98	1.02	0.997	0.99
CC(C)C1(C)N=C(c2nc3ccccc3cc2C(=O)O)NC1=O (stereo not given)	0.971	1.01	1.02	0.957	1.03	0.992	1.01	0.967	0.958	0.962
O=[N+]([O-])c1c(Cl)c(Cl)c(Cl)c(Cl)c1Cl	0.814	0.777	0.816	0.972	0.986	0.915	0.917	0.808	1.01	1.04
CNC(=O)c1cc(Cl)cc(C)c1NC(=O)c1cc(Br)nn1-c1ncccc1Cl	0.893	1	0.952	0.999	0.946	0.967	0.976	0.969	0.964	1.02
Cc1c(F)c(F)c(COC(=O)[C@@H]2[C@H](/C=C(\Cl)C(F)(F)F)C2(C)C)c(F)c1F (mixture of isomers)	0.937	0.943	0.993	0.935	0.981	0.989	1.01	0.997	1	0.976
CNC(=O)O/N=C(\C)SC	0.938	0.99	0.981	1.03	1.06	0.988	0.988	0.91	0.999	1.03
CC(C)OC(=O)C(O)(c1ccc(Br)cc1)c1ccc(Br)cc1	0.997	0.883	0.779 (active)	0.933	0.239 (active)	0.93	0.923	0.96	0.982	0.928
CCOP(=S)(Oc1ccc([N+](=O)[O-])cc1)c1ccccc1 (stereo not given)	1.06	0.961	1.02	0.972	1.11	1.01	0.919	1.02	1.03	0.996
CNC(=O)ON=C(CS(C)=O)C(C)(C)C (stereo not given)	1.08	1.02	0.997	1.01	0.97	1.02	1.01	0.955	1.02	1
CCOC(=O)C(SP(=S)(OC)OC)c1ccccc1 (stereo not given)	0.867	0.974	0.933	0.973	0.986	0.938	0.929	1	1.04	1
O=c1oc2ccccc2c(O)c1C1CC(c2ccc(-c3ccccc3)cc2)Cc2ccccc21 (stereo not given)	0.831	0.895	0.66 (active)	0.904	0.00795 (active)	0.76 (active)	0.858	0.886	0.803	0.975
CNC(=O)Oc1cccc(N=CN(C)C)c1.Cl	1.18	1.03	1.03	1.02	1.12	1.02	0.993	1.06	1.02	1.04
Cc1cc(Cl)ccc1OCC(=O)O	1.02	0.996	1.01	0.933	0.945	1.02	1	1.1	0.967	1.04
CCN(CC)C(=O)/C(Cl)=C(/C)OP(=O)(OC)OC	1.19	1	0.975	0.921	0.977	0.958	0.979	1.02	0.94	0.967
COP(=S)(OC)Oc1ccc(S(N)(=O)=O)cc1	1.02	1.03	0.995	1	0.984	0.984	1.02	0.969	0.992	0.984
COP(=S)(OC)SCN1C(=O)c2ccccc2C1=O	0.901	0.971	0.966	1	0.97	0.978	0.975	0.951	0.94	0.965
CCOC(=O)OC1=C(c2cc(C)ccc2C)C(=O)NC12CCC(OC)CC2 (stereo not given)	0.953	1	0.995	0.996	1.04	0.971	0.982	0.996	0.977	0.997
COP(=O)(OC)Oc1ccc(S(C)(=O)=O)c(C)c1	0.876	0.971	0.963	0.987	1.01	1	0.981	0.956	0.994	1.01
CON(C)C(=O)Nc1ccc(Br)c(Cl)c1	0.863	1.04	0.978	1.08	0.958	0.998	0.944	0.946	0.996	1

SMILES	growth AUC [1]	growth AUC [2]	growth AUC [3]	growth AUC [4]	growth AUC [5]	growth AUC [6]	growth AUC [7]	growth AUC [8]	growth AUC [9]	growth AUC [10]
O=P(Oc1ccccc1)(Oc1ccccc1)Oc1ccccc1	0.805	0.898	0.958	0.96	0.755 (active)	0.901	0.923	0.919	1	1.02
[CH3][Hg][Cl]	0.749	0.912	0.837	0.96	0.903	0.679 (active)	0.77 (active)	0.868	0.902	1.01
CC(Oc1cc(Cl)c(Cl)cc1Cl)C(=O)O (stereo not given)	0.958	1	0.949	0.979	0.973	0.99	0.987	0.787	1.02	1.01
C=CCC1=C(C)C(OC(=O)C2C(C=C(C)C)C2(C)C)CC1=O (stereo not given)	1.05	0.994	1	0.97	0.832	0.968	0.98	0.963	1	0.957
CC(C)(C)[C@@H](O)[C@H](Oc1ccc(Cl)cc1)n1cncn1	1.06	0.904	1.02	0.953	1.25	0.948	0.975	0.998	1	0.988
Cc1cc(Cl)ccc1OC(C)C(=O)O (stereo not given)	0.902	1.02	0.996	1	1.01	1.01	1	0.88	1.03	1.01
O=C(O)c1cc(Cl)ccc1Cl	0.97	0.998	0.989	0.961	0.89	1	1.03	1.17	1.02	0.952
CO/N=C(/C(=O)OC)c1ccccc1COc1ccccc1C	0.899	0.979	0.957	0.964	0.993	0.907	0.955	0.874	1.02	0.991
CCOP(=S)(OCC)SCn1c(=O)oc2cc(Cl)ccc21	0.99	0.921	0.94	0.936	0.831	0.945	0.927	0.943	0.978	0.991
CCOP(=O)(NC(C)C)Oc1ccc(S(C)(=O)=O)c(C)c1 (stereo not given)	1.03	1.01	1.04	1.04	1.05	1.02	1.01	0.986	1.04	1.01
N#Cc1nn(-c2c(Cl)cc(C(F)(F)F)cc2Cl)c(N)c1C(F)(F)F	1.08	0.898	0.741 (active)	0.773	0.626	1.01	0.97	0.858	0.609 (active)	0.967
CCOP(=S)(OCC)SCSC(C)(C)C	1.04	0.964	1.01	0.963	0.988	0.998	1.02	1.13	0.888	0.96
Cc1cc(Cl)ccc1O	1.04	1.02	1.03	1.01	1.09	1.03	1	0.911	1	1.01
CCc1nn(C)c(C(=O)NCc2ccc(C(C)(C)C)cc2)c1Cl	1.02	0.94	0.929	0.921	0.725 (active)	0.694 (active)	0.982	0.95	0.972	0.887
CCCCN(CCCC)N=O	0.985	1.01	1.02	1.01	1	1	1	1.01	1.01	1.03
CCN(CC)N=O	1	1	1	1.04	1.04	1.01	1	1.05	1.02	0.991
CC1(C)CON(Cc2ccccc2Cl)C1=O	1.11	0.927	1.01	0.917	0.996	0.98	0.949	0.938	0.977	0.947
CNC(=O)Oc1ccccc1OC(CCl)OC (stereo not given)	1.17	0.941	1.06	0.955	1.23	1.02	0.982	1.02	1.03	1.07
CC(C)CC(C)c1sccc1NC(=O)c1cn(C)nc1C(F)(F)F (stereo not given)	0.99	0.967	0.94	1.02	1.07	0.938	0.942	1.02	1	0.99

SMILES	growth AUC [1]	growth AUC [2]	growth AUC [3]	growth AUC [4]	growth AUC [5]	growth AUC [6]	growth AUC [7]	growth AUC [8]	growth AUC [9]	growth AUC [10]
CCCN(CCC)c1c([N+](=O)[O-])cc(S(C)(=O)=O)cc1[N+](=O)[O-]	0.897	0.942	0.963	0.937	0.856	0.987	0.954	0.948	0.965	0.914
CCCCC(O)(Cn1cncn1)c1ccc(Cl)cc1Cl (stereo not given)	0.965	0.944	0.96	0.97	1.22	0.92	0.971	1.02	0.92	1
CCCSP(=S)(OCC)Oc1ccc(SC)cc1 (stereo not given)	0.897	0.998	0.958	1	1.06	0.979	0.998	0.971	1.01	1.04
O=C(O)c1ccccc1C(=O)Nc1cccc2ccccc12	1.04	1.04	1.02	1.02	1.18	1.01	0.993	1.03	1.01	1.03
COC(=O)c1sccc1S(=O)(=O)NC(=O)Nc1nc(C)nc(OC)n1	1.13	0.932	0.994	0.875	0.961	0.924	1.03	1.09	0.944	0.898
CC[C@H](C)[C@H]1O[C@]2(C=C[C@@H]1C)C[C@@H]1C[C@@H](C/C=C(\C)[C@@H](O[C@H]3C[C@H](OC)[C@@H](O[C@H]4C[C@H](OC)[C@@H](NC)[C@H](C)O4)[C@H](C)O3)[C@@H](C)/C=C/C=C3\CO[C@@H]4[C@H](O)C(C)=C[C@@H](C(=O)O1)[C@]34O)O2.O=C(O)c1ccccc1	1.08	0.0357 (active)	0.264 (active)	0.0271 (active)	0.00403 (active)	0.812	0.322 (active)	0.167 (active)	0.781	0.553 (active)
CCOP(=O)(OCC)OCC	1.06	0.991	1.03	0.972	1.03	1.02	1.03	0.971	0.989	0.967
Clc1ccc(Cl)c(Cl)c1Cl	0.865	0.985	0.958	1.02	1.04	0.992	0.996	0.99	1	0.982
O=[N+]([O-])c1ccc(Oc2ccc(Cl)cc2Cl)cc1	1.09	0.959	0.971	0.973	1.09	0.99	0.931	0.972	0.97	0.998
CCN(CC)c1nc(C)cc(OP(=S)(OC)OC)n1	0.948	0.979	0.974	1	0.927	0.945	0.976	0.967	1.02	0.989
CS(=O)(=O)c1cc(C(F)(F)F)ccc1C(=O)c1cnoc1C1CC1	1	1.08	1.01	1.02	0.921	1.02	0.994	0.982	1.05	1
O=C(O)c1nc(Cl)ccc1Cl	1.11	1.01	1.02	1.03	1.11	0.993	1.01	1.03	0.975	0.982
COC(=O)/C=C(/C)OP(=O)(OC)OC	1.05 and 1.08	0.952 and 0.906	1.02 and 1.08	0.879 and 1.01	0.938 and 1.2	0.992 and 0.984	0.981 and 0.997	1 and 1.06	0.956 and 1.01	0.959 and 0.989
CN(C)C(=O)C(c1ccccc1)c1ccccc1	0.89	1.03	0.963	1.05	0.957	0.992	1.05	0.947	1.03	1.01
CC#Cc1cc(C)nc(Nc2ccccc2)n1	1.08	1.01	0.991	0.941	1	0.945	0.975	0.978	0.965	0.995
CCCCN(CC)c1c([N+](=O)[O-])cc(C(F)(F)F)cc1[N+](=O)[O-]	0.993	1	0.964	1.01	1	1.02	0.99	1.01	1.11	1.04
CCOC(=O)COc1cc(-c2nn(C)c(OC(F)F)c2Cl)c(F)cc1Cl	0.977	0.974	0.986	0.99	0.965	1.01	1.04	1.03	1.02	1.04
Nc1ncn[nH]1	0.877	1.04	1.01	1.02	0.931	1.01	0.997	1.02	1.01	0.995
